A selection: hits, their analogues and other compounds. The true share with any hit is near 1.6%.
KCNQ2 inh – KCNQ2 (rat) channel inhibition; CHO-K1 KCNQ2, FluxOR thallium flux, 20 min; hits give low values; B-score at 10 µM; actives 1.1% (n = 310,000); AID 2156;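 active = fluorescence ratio B-score at most minus 3 library SDs, with starting brightness B-score within 2 library SDs, cut at about -5.5 in these data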
KCNQ2 enhance – KCNQ2 (rat) channel potentiation. O88943. actives 0.54% (n = 310,000). CHO-K1 KCNQ2, FluxOR thallium flux fluorescence; hits give high values. B-score at 10 µM;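 active = fluorescence ratio B-score at least 3 SD of library B-scores, with initial fluorescence B-score within 3 of them, cut at about 5.3 in these data; same plate scores as AID 2156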;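 note: B-score of peak minus minimum over baseline fluorescence ratio after K+ and Tl+ stimulus; positive B-score means potentiation of KCNQ2 with more thallium influx and brighter signal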
Kir21 conf inh – confirmation of mouse Kir2.1 potassium channel inhibitors; actives 41% (n = 2,300); Kir2.1-expressing cells, FluxOR thallium flux fluorescence; hits give low values; Tl flux remaining, % of negative control (hits give low values), % at 10 µM; shares compounds with KCNQ2 enhance;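 active = Primary-screen hit whose thallium flux fell at least 3 control SD below untreated wells in both duplicates, with normal baseline fluorescence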;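 note: 0% = blank wells without stimulus and 100% = stimulated no-compound controls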
Target sequence (P35561 whole entry, looked up): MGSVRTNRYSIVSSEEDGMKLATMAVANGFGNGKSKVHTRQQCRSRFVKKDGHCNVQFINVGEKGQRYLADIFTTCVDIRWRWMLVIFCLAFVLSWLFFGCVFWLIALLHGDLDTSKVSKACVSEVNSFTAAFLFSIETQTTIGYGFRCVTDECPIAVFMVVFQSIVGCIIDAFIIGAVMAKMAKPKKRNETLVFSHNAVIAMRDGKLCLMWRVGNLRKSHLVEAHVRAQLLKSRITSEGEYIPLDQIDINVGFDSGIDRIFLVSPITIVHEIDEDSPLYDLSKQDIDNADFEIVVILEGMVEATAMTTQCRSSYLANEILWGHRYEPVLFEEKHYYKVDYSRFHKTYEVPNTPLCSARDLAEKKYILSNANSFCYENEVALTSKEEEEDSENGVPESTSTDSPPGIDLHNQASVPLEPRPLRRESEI
HEK293 ctr – counter-screen for Kir2.1 inhibitors: effect in parental HEK293 cells. shares compounds with KCNQ2 enhance. FluxOR thallium flux fluorescence; 0% = unstimulated blank wells. FluxOR signal as % of negative control (100 = no effect), % at 10 µM. actives 19% (n = 2,300);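 active = dye signal at least 3 control SD above or below untreated wells in both duplicates, raw fluorescence within 3, either direction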;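 note: percent is based on the flux ratio of peak minus minimum fluorescence over baseline F0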
CHO-K1 ctr – parental CHO-K1 activity in KCNQ2 potentiator counter-screen; shares compounds with KCNQ2 enhance; parental CHO-K1 cells, FluxOR thallium flux fluorescence; zero = vehicle mean+3SD, 100% = vehicle-minus-blank window; activity increase over 3SD of controls, % at 10 µM; actives 43% (n = 1,200); AID 2282;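 active = signal rise of at least 3 SD above the untreated control mean, in both duplicate wells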;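 note: counter screen of KCNQ2 potentiator hits so any rise reflects channel-independent effects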
KCNQ1 pot spec – tests whether KCNQ2 potentiators also act on human KCNQ1. CHO KCNQ1 stable, FluxOR thallium flux fluorescence; beyond 3SD, as % of vehicle-control signal. actives 28% (n = 1,200). shares compounds with KCNQ2 enhance. activation over 3SD threshold, % at 10 µM;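 active = fluorescence ratio rise of at least 3 SD of vehicle wells above their mean, in both replicate wells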;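 note: 0% = vehicle mean plus 3 SD and 100% = vehicle minus unstimulated blank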
KCNQ2 pot confirm – rat KCNQ2 channel potentiator confirmation; AID 2287; shares compounds with KCNQ2 enhance; CHO-KCNQ2 cells, FluxOR thallium flux fluorescence; actives 68% (n = 1,200); potentiation, less the hit threshold, % at 10 µM;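 active = fluorescence ratio rising 3 SD or more over the vehicle control mean in both replicates, plus primary screen hit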;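 note: peak minus minimum thallium fluorescence divided by baseline after K/Tl stimulus; 0% = vehicle mean plus 3 SD and 100% = vehicle minus unstimulated blank difference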
Kir2-1 sel – tests whether KCNQ2 potentiators also affect mouse Kir2.1; actives 2% (n = 1,200); HEK293 Kir2.1, FluxOR thallium flux fluorescence; activity over 3SD threshold, % at 10 µM; AID 2345; shares compounds with KCNQ2 enhance;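 active = fluorescence ratio rise of at least 3 SD above the vehicle-control mean, seen in both replicates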;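 note: 0% = vehicle mean plus 3 SD and 100% = vehicle minus no-stimulus blank window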
KCNQ2 W236L pot – KCNQ2 potentiators acting on retigabine-insensitive rat KCNQ2 W236L mutant. shares compounds with KCNQ2 enhance. CHO KCNQ2-W236L, automated patch clamp current. current increase over 3SD of negative controls (%), hits give high values, % at 25 µM. actives 10% (n = 940);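 active = current increase at least 3 SD of the untreated controls above them in both duplicate recordings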
An asterisk follows results filed as active; i = inactive; . = no result shown.

SMILES	KCNQ2 inh	KCNQ2 enhance	others
Cc1cccc(CC(=O)NC2CCN(C)CC2)c1	i	.
Cc1ccc(NC(=O)Cn2cccc2)c(Br)c1	i	1.1
O=C(NCCc1ccccc1)c1ccccc1Cl	i	.
O=Cc1ccc(N2CCCC2)o1	i	.
COc1cc(CNC2CCCC2)cc(Cl)c1OCc1ccc(F)cc1	i	.
COc1ccc(/C=C2\C(=O)NCC(=O)N2Cc2ccccc2)cc1	i	.
CCOC(=O)c1c(NC(C)=O)sc2c(OCC(O)CNC(C)(C)C)c(Br)ccc12 (configuration not stated)	i	.	Kir21 conf inh=i;HEK293 ctr=i
O=C(c1cccc(F)c1)N1CCN(Cc2c[nH]c3ccccc23)CC1	i	.
O=C(CN1C(=O)NC2(CCCC2)C1=O)Nc1nc2ccc(F)cc2s1	i	0.27
CCCCc1nc(SCC(=O)N2CCOCC2)c2c(=O)n(C)c(=O)n(C)c2n1	i	5.4*	Kir21 conf inh=i;HEK293 ctr=i;CHO-K1 ctr=-4;KCNQ1 pot spec=57*;KCNQ2 pot confirm=9.8*;Kir2-1 sel=-28;KCNQ2 W236L pot=i
COc1ccc(CCNC(=S)NC(=O)c2ccccc2)cc1OC	i	.
Cc1cccc(CS(=O)(=O)c2ncc(Cl)c(C(=O)Nc3c(C)cccc3C)n2)c1	i	.	Kir21 conf inh=i;HEK293 ctr=i
CCOC(=O)c1ccc(NC(=O)C23CCC(C)(C(=O)O2)C3(C)C)cc1 (configuration not stated)	i	.
CCn1c(NC)cc(=O)n(C)c1=O	i	0.66
Cc1ccc(CSc2nnc(CCNC(=O)OC(C)(C)C)o2)cc1	i	.	Kir21 conf inh=29%*;HEK293 ctr=i
Cc1ccc(C)c(NC(=O)CSc2nnc(-c3cc(C)[nH]n3)n2N)c1	i	0.19
CCOc1ccccc1OCC(=O)O	i	.
O=C(Oc1cccnc1)c1ccco1	i	.
COC(=O)c1cn(NC(=O)Cc2ccc(OC)c(OC)c2)c(=O)c2ccccc12	i	.
CC1(C)OC2OC(C(=O)N/N=C/c3ccccc3F)C3OC(C)(C)OC3C2O1 (configuration not stated)	i	1.1
O=C(O)C1=C[C@@H](C2CCCCC2)C[C@@H](OCc2ccc(CO)cc2)O1	i	0.25
Oc1c(Cl)cc(Cl)c2c1NCCC2	i	6.3*	Kir21 conf inh=i;HEK293 ctr=i;CHO-K1 ctr=4.8*;KCNQ1 pot spec=1.6*;KCNQ2 pot confirm=6.1*;Kir2-1 sel=-42;KCNQ2 W236L pot=i
OC(CNCCc1ccc(C(F)(F)F)cc1)COC(c1ccccc1)c1ccccc1 (configuration not stated)	i	.	Kir21 conf inh=51%*;HEK293 ctr=68%*
O=C(c1ccc(NS(=O)(=O)/C=C/c2ccccc2)cc1)N1CCCCC1	i	.
CC(Sc1ncnc2c1cnn2-c1ccccc1)C(=O)NCC1CCCO1 (configuration not stated)	i	0.69
SMILES	KCNQ2 inh	KCNQ2 enhance	others
Cn1c(-c2ccc3c(c2)OCO3)cnc1NCc1ccccc1	i	.	Kir21 conf inh=30%*;HEK293 ctr=i
Cc1ccc(NC(=O)c2cccs2)cc1	i	0.09
O=C(Nc1cc(C(F)(F)F)ccc1Cl)C(Sc1ccccn1)c1ccccc1 (configuration not stated)	i	.
CCc1ccc(C(C)NC(=O)/C=C/c2ccc(Br)cc2)cc1 (configuration not stated)	i	8.7*	Kir21 conf inh=i;HEK293 ctr=i;CHO-K1 ctr=-15;KCNQ1 pot spec=-15;KCNQ2 pot confirm=24*;Kir2-1 sel=-28;KCNQ2 W236L pot=i
COc1cc(C(O)P(=O)(OC(C)C)c2ccc(N(C)C)cc2)cc(OC)c1OC (configuration not stated)	i	.
OC(CNCc1ccc(F)cc1)(c1ccccc1)c1ccc(F)cc1 (configuration not stated)	i	.	Kir21 conf inh=i;HEK293 ctr=i
CCCCOC(=O)C1C2C=C[C@]3(CN(C(C)c4ccc(OC)cc4)C(=O)[C@H]13)O2 (some centres not stated)	i	.

From PubChem BioAssay
